The nature of experiment [1]: Cell Viability - BJ (AID 421; calls by dose curve;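 note: potency is the fitted concentration of half-maximal effect; cells exposed to compound for 40 hours at 37 °C before readout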). Particulars: BJ fibroblast viability, qHTS. The method in brief: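 Quantitative HTS: ATP depletion in BJ cells after 40 hr compound exposure in complete culture medium, detected with CellTiter-Glo; AC50 from standard Hill fits.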
(In general: In qHTS, concentration-response curves come from the screen itself.)

Experiment [2] can be described thus: Cellular Toxicity (caspase-3) HUV-EC-C (AID 656). Particulars: HUV-EC-C cells, caspase-3 activation (apoptosis), vehicle = 0, 100 µM tamoxifen = 100%; series mostly up to 92.2 µM. Summed up: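 Luminescent Caspase-Glo 3/7 readout after 16 h, 37 °C compound exposure of HUV-EC-C endothelial cells, 1000 per well, complete medium. AC50 derived by Hill fitting, with DMSO as baseline and 100 uM tamoxifen as full activation.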

Experiment [3] in a line: Cellular Toxicity (caspase-3) MRC-5 (AID 659). The conditions noted are these: MRC-5 cells, luminescence, normalized: DMSO 0%, 10 µM staurosporine 100%; series mostly up to 91.7 µM. Summed up:
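Concentration-dependent caspase 3/7 activation is measured in human normal lung fibroblasts (MRC-5) following 16-hour treatment. AC50 values come from standard Hill-equation modeling of luminescence normalized to DMSO and 10 uM staurosporine.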

A short description of experiment [4]: Cellular Toxicity (caspase-3) Mesangial (AID 660).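 Note: combined caspase 3 and 7 activity read by Caspase-Glo luminescence; cells exposed to compound for 16 h before the caspase read.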 Particulars: mesangial cells, normalized: DMSO 0%, 100 µM tamoxifen 100%; series mostly up to 91.7 µM. Summed up: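 Mesangial cells, 1000/well, 5 h settle at 37 °C; compound 16 h, 37 °C; Caspase-Glo 3/7 reagent 20 min RT; luminescence. Norm.: DMSO = 0%, tamoxifen 100 uM = 100%. AC50, Hill fit.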
Experiment [5] can be described thus: Cellular Toxicity (caspase-3) SK-N-SH (AID 661). The conditions noted are these: SK-N-SH caspase-3 activation, qHTS; series mostly up to 91.7 µM. The method in brief: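 Human neuroblastoma SK-N-SH, 1500 cells/well, 5 hr pre-incubation, then compound 16 hr, 37 °C. Caspase-Glo 3/7 reagent, 1 hr RT, luminescence. Norm. to DMSO/10 uM staurosporine; Hill-fit AC50.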

Experiment [6] in a line: Cellular Toxicity (caspase-3) Hek293 (AID 664).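 Note: cells exposed to compound for 16 h at 37 °C before readout.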 The conditions noted are these: HEK293 caspase-3 activation, DMSO = 0%, 100 µM tamoxifen = 100%; at 92.2 µM (top of the series). Summed up: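 Cells plated, 5 hr at 37 °C; compounds added; 16 hr at 37 °C; Caspase-Glo 3/7 reagent, 20 min RT; luminescence read. Activation expressed relative to DMSO and 100 uM tamoxifen, AC50 by Hill model.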

Experiment [7] can be described thus: Cellular Toxicity (caspase-3) NIH 3T3 (AID 666).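 Note: caspase signal read after 16 h compound exposure; 0% = DMSO basal and 100% = 100 µM tamoxifen stimulation.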 Particulars: NIH 3T3 caspase-3 activation, apoptosis/toxicity; series mostly up to 92.2 µM. Summed up:
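Luminescence from aminoluciferin released by caspase-3/7 cleavage of a peptide substrate served as read-out. Mouse fibroblast NIH 3T3 cells were exposed to compounds over a concentration range for 16 hours, and AC50 values came from standard Hill modelling.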

Experiment [8] deals with Cytochrome P450 3A4 (Homo sapiens) (UniProt P08684). The experiment is described as follows: qHTS Assay for Inhibitors and Substrates of Cytochrome P450 3A4 (AID 884). Note: nearly all actives have a fitted effect of over 50% in size. Note: potency is the fitted concentration of half-maximal effect. The conditions noted are these: recombinant CYP3A4, Luciferin-PPXE luminescence; series mostly up to 57.1 µM. Summed up:
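20 nM human CYP3A4 with 25 uM Luciferin-PPXE (at KM) in 200 mM KPO4, preincubated 10 min with compound; NADPH regeneration started a 60 min RT reaction. Luciferin detected by luminescence, normalized to 57 uM ketoconazole as full inhibition.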

Experiment [9] can be described thus: MultiTox-Fluor Cytotoxicity Assay - LYMP1-001 - Dead Cells (AID 946).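 Note: 0% = DMSO and 100% = tetraoctylammonium bromide.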 The conditions noted are these: LYMP1-001 lymphoblastoid cells, dead-cell protease fluorescence; series mostly up to 92.2 µM. The method in brief:
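In this qHTS, 15 uM tetraoctylammonium bromide defined 100% and DMSO defined basal activity. Lymphoblastoid cells (LYMP1-001, 2500 per well) received compound for 16 hr at 37 C before a fluorogenic dead-cell substrate readout at 485/520 nm.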

Experiment [10] is described as follows: Cell Viability - LYMP1-002 - Assay at 16 hr (AID 948).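 Note: 0% = DMSO alone and full effect = 92 µM tetraoctylammonium bromide.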 The conditions noted are these: LYMP1-002 lymphoblastoid cell viability; series mostly up to 92.2 µM. The method in brief: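 ATP luminescence (CellTiter-Glo) was measured after 16 hr compound exposure at 37 C of 2500 lymphoblastoid LYMP1-002 cells per well. Concentration-response curves were fitted with the Hill equation to give AC50.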

Experiment [11] is described as follows: MultiTox-Fluor Cytotoxicity Assay - LYMP1-003 - Live Cells (AID 962).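 Note: cells exposed to compound for 16 hours at 37 °C; 0% = DMSO only and full loss = 92 µM tetraoctylammonium bromide; cytotoxic hits lower the live-cell protease signal.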 Particulars: LYMP1-003 lymphoblastoid cells, MultiTox-Fluor live-cell protease fluorescence; series mostly up to 92.2 µM. The method in brief:
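qHTS, 1536-well; 2500 cells/well LYMP1-003; 5 hr 37 C settle; cpd 16 hr 37 C; MultiTox-Fluor reagent 60 min RT; live-cell protease fluor. 405/510; Hill-fit AC50; tetraoctylammonium bromide pos. ctrl.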

Experiment [12] can be described thus: Cell Viability - LYMP2-003 (AID 965).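 Note: cells exposed to compounds for 24 h before reading; 0% = DMSO only and full effect = 92 µM tetraoctylammonium bromide; nearly all actives have a fitted effect of over 50% in size.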 Particulars: LYMP2-003 lymphoblastoid cell viability; series mostly up to 92.2 µM. The method in brief:
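CellTiter-Glo luminescence quantified ATP loss after 24 h compound treatment of LYMP2-003 lymphoblastoid cells at 37 C. Titration series were fitted with the standard Hill equation to give AC50.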

Experiment [13] is described as follows: Cell Viability - LYMP2-026 (AID 989). Note: % is set by controls: 0 for no effect and ±100 for the full control effect; nearly all actives have a fitted effect of over 50% in size. Particulars: LYMP2-026 lymphoblastoid cell viability, qHTS; series mostly up to 92.2 µM. Summed up: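 Luminescent ATP signal (CellTiter-Glo, 30 min room temperature) measures viable lymphoblastoid cells after 24 hr compound treatment at 37 C. Decreased ATP reflects acute toxicity; AC50 values come from Hill-equation modeling.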

The nature of experiment [14]: Cell Viability - LYMP1-002 - Assay at 40 hr (AID 994).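 Note: 0% = DMSO only and full inhibition = 92 µM tetraoctylammonium bromide; nearly all actives have a fitted effect of over 60% in size.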 Particulars: LYMP1-002 lymphoblastoid cell viability; series mostly up to 92.2 µM. The method in brief: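 Luminescent ATP signal served as the viability readout, with decreases taken as toxicity. Cells were treated with compounds across a concentration range for 40 hours at 37 C, and AC50 values came from standard Hill modeling.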

A short description of experiment [15]: qHTS Assay for Identification of Small Molecule Inducers of Hypoxia Response (AID 2120; active = well fitted curve in the direction sought with a large enough effect in the signal ratio, with a control signal flat, not every such curve was filed as active; the % refers to the signal ratio; note: 0% is about no effect). The conditions noted are these: hypoxia response reporter cells, beta-lactamase ratio readout; series mostly up to 104 µM. The method in brief: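 ME-180 HRE-bla cells plated in Opti-MEM/0.5% dialyzed FBS, rested 4-5 h, then dosed with compound titrations by pin tool. After 17 h at 37 degrees C, CCF4 dye loaded 2.5 h at RT; 460/530 nm ratio gave %Activity and AC50.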

The nature of experiment [16]: qHTS assay for environmental chemicals that activate the Aryl hydrocarbon Receptor (AhR) signaling pathway (AID 651777). Note: % of control where 0% means no effect; nearly all actives have a fitted effect of over 15% in size. Particulars: 1A2-DRE human hepatoma cells, luciferase, 24 h; activation: stronger effect = higher value. The method in brief: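 Luminescence (One-Glo, 30 min, room temperature) reports AhR-driven luciferase in stably transfected human hepatoma cells bearing DRE and CYP1A2 promoter. Cells (1,200/well) were treated with compound for 24 hr at 37 C in qHTS format.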

For experiment [17], the target named is Peroxisome proliferator-activated receptor alpha (Homo sapiens) (UniProt Q07869). As to the kind of experiment: qHTS assay for small molecule agonists of the peroxisome proliferator-activated receptor alpha (PPARalpha) signaling pathway (AID 651778). Note: % of control where 0% means no effect. The conditions noted are these: PathHunter PPARalpha complementation, chemiluminescence, 6 h; stronger effect = higher value. The method in brief: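 Chemiluminescence from complemented enzyme reported PPARalpha activation in cells after 6 hr of compound treatment at 37 C. The detection reagent was incubated for 60 min at room temperature, and compounds were scored as agonists.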

Experiment [18] is described as follows: qHTS assay for small molecule agonists of the antioxidant response element (ARE) signaling pathway measured by Nrf2-dependant transcriptional activity - cell viability counter screen (AID 720653; active = well fitted curve in the direction sought with a large enough effect in the repeat runs; an effect the other way counts as inactive or inconclusive; note: % is set by controls: 0 for no effect and ±100 for the full control effect). The conditions noted are these: ARE-bla HepG2 viability, CellTiter-Glo ATP luminescence, 16 h; stronger effect = lower value. Summed up:
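Cytotoxicity counter screen: intracellular ATP quantified by CellTiter-Glo luminescence in the same ARE-bla HepG2 plates, after 16 h compound exposure and a 2 h beta-lactamase substrate step.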

The nature of experiment [19]: qHTS assay for cell viability of the p53RE-bla HCT-116 cell line (AID 743292). Note: % is set by controls: 0 for no effect and ±100 for the full control effect; nearly all actives have a fitted effect of over 55% in size. Particulars: p53RE-bla HCT-116 viability, ATP luminescence, 16 h; series mostly up to 95 µM. Summed up: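 ATP-based luminescent viability (CellTiter-Glo, 30 min RT) after 16 h compound treatment at 37 C of p53RE-bla HCT-116 cells, seeded at 4,000 cells/well and rested 5 h before dosing.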

Values joined by “and” are separate entries in the source; they are usually repeats but may differ in a detail not shown here. Identical values can stand only once. Values without a mark were called inactive. Records with an inconclusive call do not appear. Active and inactive are the calls of the source. Unless noted, calls come from the whole dose curve; as a rule, active = well fitted curve in the direction sought with a large enough effect; inconclusive = small, poorly fitted or top-dose-only effect, or another doubt; inactive = no such curve, though single readings can be large; an effect the other way counts as inactive or inconclusive. Bounds are passed on as bounds.

Cytochrome P450 3A4 (Homo sapiens), sequence (P08684 whole entry, looked up): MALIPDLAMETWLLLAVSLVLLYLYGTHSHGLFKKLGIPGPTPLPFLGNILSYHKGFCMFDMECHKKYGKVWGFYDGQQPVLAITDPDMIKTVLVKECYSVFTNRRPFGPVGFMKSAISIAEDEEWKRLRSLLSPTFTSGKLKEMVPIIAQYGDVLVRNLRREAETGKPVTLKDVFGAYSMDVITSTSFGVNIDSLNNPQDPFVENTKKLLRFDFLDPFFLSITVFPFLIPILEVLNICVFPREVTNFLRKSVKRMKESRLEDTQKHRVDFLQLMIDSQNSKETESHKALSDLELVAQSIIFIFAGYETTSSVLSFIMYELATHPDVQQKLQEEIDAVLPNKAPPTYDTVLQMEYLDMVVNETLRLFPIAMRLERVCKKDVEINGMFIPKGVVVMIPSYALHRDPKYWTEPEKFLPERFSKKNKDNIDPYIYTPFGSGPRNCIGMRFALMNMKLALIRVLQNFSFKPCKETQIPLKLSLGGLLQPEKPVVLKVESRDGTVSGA
Peroxisome proliferator-activated receptor alpha (Homo sapiens), sequence (Q07869 whole entry, looked up): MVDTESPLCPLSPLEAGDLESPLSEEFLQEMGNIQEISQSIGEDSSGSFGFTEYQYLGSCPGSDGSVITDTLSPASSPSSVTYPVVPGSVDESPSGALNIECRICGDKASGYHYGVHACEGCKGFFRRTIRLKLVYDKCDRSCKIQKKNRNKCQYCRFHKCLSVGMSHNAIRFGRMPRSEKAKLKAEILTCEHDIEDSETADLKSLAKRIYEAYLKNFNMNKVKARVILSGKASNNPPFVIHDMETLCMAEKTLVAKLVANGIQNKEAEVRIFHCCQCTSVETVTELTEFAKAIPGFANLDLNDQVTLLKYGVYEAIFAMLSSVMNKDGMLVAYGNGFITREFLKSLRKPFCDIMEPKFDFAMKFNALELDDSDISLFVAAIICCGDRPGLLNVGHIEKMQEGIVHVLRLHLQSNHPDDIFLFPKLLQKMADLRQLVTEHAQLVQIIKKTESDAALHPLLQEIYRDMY

Consider `COC(C)(C)C`, for which, in experiment [1], the Potency is more than 92 µM. Also, the call in [2], in experiment [3], in experiment [4], in experiment [9], in [10] and in [11] was inactive. For the same compound, the Potency result in [5], in experiment [7], in experiment [8], in experiment [12], in experiment [13] and in experiment [14] was “inactive” throughout. In addition, the Potency result in experiment [15] and in [19] was “inactive” each time. In addition, the caspase-3 activation in experiment [6] is 0.0289%. Also, in [16], the activation was -1.78%. The values for the max response in [17] and in [18] were -1.3% and 4.13%, respectively.

For the compound `Cc1cc(Cl)ccc1O`, the Potency in experiment [1] was more than 92 µM. Further, the result in experiment [2], in experiment [3], in experiment [4], in experiment [9], in experiment [10] and in experiment [11] was inactive. In addition, the Potency result in [5], in experiment [7], in [8], in experiment [12], in experiment [13] and in [14] was “inactive” throughout. In addition, the Potency entry in experiment [15] and in experiment [19] was “inactive” throughout. The caspase-3 activation in experiment [6] is 0.112%. The activation in [16] was 0.484%. The max response was -3.66% in [17] and 10.4% in experiment [18].

As for `ClC(Cl)C(Cl)Cl`, the Potency in experiment [1] is more than 92 µM. The compound was classed as inactive in [2], in experiment [3], in experiment [4], in [9], in experiment [10] and in experiment [11]. Moreover, the Potency result in experiment [5], in experiment [7], in [8], in [12], in experiment [13] and in [14] was “inactive” in each case. Also, the Potency entry in [15] and in experiment [19] was “inactive” in each case. Moreover, the caspase-3 activation in experiment [6] is -0.455%. In addition, the activation in [16] is -2.65%. The max response in experiment [17] is -3.31%; in experiment [18], -4.41%.

Take `Nc1ccc([N+](=O)[O-])cc1N`: the Potency in experiment [1] was more than 92 µM. Besides, the result in [2], in experiment [3], in [4], in [9], in experiment [10] and in experiment [11] was inactive. Besides, the Potency entry in [5], in [7], in experiment [8], in experiment [12], in [13] and in experiment [14] was “inactive” in each case. The Potency entry in experiment [15] and in experiment [19] was “inactive” each time. For the same compound, the caspase-3 activation in experiment [6] was 0.611%. In addition, in experiment [16], the activation is 1.47% and 1.07%. For the same compound, the max response in experiment [17] is -9.77% and -2.05%; in experiment [18], 0.262% and -5.88%.

Regarding `Nc1ccc(-c2ccccc2)cc1`, the Potency in [1] is more than 92 µM; in experiment [8] it was 12.6 µM (active). The result in experiment [2], in [3], in experiment [4], in experiment [9], in experiment [10] and in experiment [11] was inactive. The Potency result in [5], in [7], in [12], in [13], in [14] and in experiment [15] was “inactive” in each case. Besides, the Potency result in experiment [19] is “inactive”. Moreover, in [6], the caspase-3 activation is 1.62%. In [16], the activation is 12.6%. Moreover, the values for the max response in [17] and in experiment [18] were -0.418% and 5.56%, respectively.

Take `C/C=C/CC#N`: the Potency in [1] was more than 92 µM. Moreover, the compound was called inactive in [2], in [3], in experiment [4], in experiment [9], in experiment [10] and in experiment [11]. Further, the Potency result in experiment [5], in [7], in [8], in experiment [12], in experiment [13] and in [14] was “inactive” in each case. Also, the Potency result in experiment [15] and in experiment [19] was “inactive” in each case. In experiment [6], the caspase-3 activation was 1.26%. For the same compound, the activation in experiment [16] was -0.768%. Besides, the max response in [17] was -3.98%; in experiment [18], -11.2%.

(Values after PubChem BioAssay (NCATS).)
